The values below come from PubChem BioAssay.

The structures appear in SMILES notation.

Chain of Left-right determination factor 2 (Homo sapiens) (O00292 whole entry, looked up): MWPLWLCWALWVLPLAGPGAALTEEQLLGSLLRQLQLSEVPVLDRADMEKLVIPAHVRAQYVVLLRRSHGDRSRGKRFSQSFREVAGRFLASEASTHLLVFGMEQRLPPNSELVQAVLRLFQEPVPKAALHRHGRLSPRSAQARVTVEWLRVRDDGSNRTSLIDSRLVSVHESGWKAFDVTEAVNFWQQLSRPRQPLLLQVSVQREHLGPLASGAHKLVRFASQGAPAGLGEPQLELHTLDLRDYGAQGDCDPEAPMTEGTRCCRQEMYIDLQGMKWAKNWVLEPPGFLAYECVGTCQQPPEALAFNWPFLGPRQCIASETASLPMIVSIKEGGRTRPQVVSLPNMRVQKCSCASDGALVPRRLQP

The first test has as its target Left-right determination factor 2 (Homo sapiens) (UniProt O00292). Briefly: small molecules binding LEFTY2 protein – biochemical, small-molecule microarray, 635 nm fluorescence scan, primary screen (AID 1110). Conditions: higher = more signal.
For `O=c1cccc(-c2ccco2)o1`, the composite z-score was determined as 0.758.
Same read-out and setting: next, `CN(C)C(=O)[C@@]1(Cc2ccccc2N=[N+]=[N-])N=C(c2ccc(OCCCO)cc2)O[C@H]1c1ccccc1`: 0.123.
`CC(C)[C@H]1NC(=O)[C@@]23C(=O)N[C@@H](Cc4ccccc4)C2[C@H](C)[C@@]2(C)O[C@H]2C3/C=C/CCC/C=C/CNC(=O)[C@H](Cc2ccccc2)NC1=O` (some centres not stated): the composite z-score was -0.0883.
The compound `C=CCC(OC(C)=O)[C@@H]1[C@@H](N(Cc2cc3ccccc3o2)C(=O)c2ccc(-c3ccccc3)cc2)c2cc(OCCCO)ccc2N1C(=O)Cc1ccc(OC)cc1` (some centres not stated) gave a composite z-score of 0.0189.
The compound `[N-]=[N+]=NCc1ccccc1[C@H]1OC(c2ccc(OCCCO)cc2)=N[C@@]1(CCS(=O)(=O)c1ccccc1)C(=O)NCc1ccccc1` displayed a composite z-score of 0.115.
On the same count and under the same terms, next, `CC(=O)n1cc(C(O)C2C=CC3C(=O)N(c4ccccc4)C(=O)C3N2Nc2ccc(C(C)C)cc2)c2ccccc21` (configuration not stated): -0.0688; `C=C(COC)C(=O)CC[C@H](OC(C)=O)c1ccc(OCCO)cc1`: 0.557; `Cc1ccccc1C(O)C1C=CC2C(=O)NC(=O)C2N1Nc1ccc(Cl)cc1Cl` (configuration not stated): -0.345.

Another test concerns the target Calmodulin-1 (Homo sapiens) (UniProt P0DP23). Kind of test: small molecules binding calmodulin-1 with EGTA – biochemical, small-molecule microarray, Cy5-labelled CALM1, profiling panel (AID 1111).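 Further: labelled calmodulin applied in Tris saline Tween buffer holding calcium plus EGTA and DTT.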 The settings on record: Cy5-CALM1 binding fluorescence, higher = more signal.
`CCOC(=O)C1=CCC(c2ccco2)N(S(=O)(=O)c2ccc(C)cc2)C1` (configuration not stated) showed a composite z-score of 0.921.
Take `COCCOC(=O)N1C(=O)[C@@]2(c3cc(C#CCC(C(=O)OC)C(=O)OC)ccc31)[C@H](C(=O)NC[C@H](O)c1ccccc1)[C@H]1C(=O)O[C@H](c3ccccc3)[C@H](c3ccccc3)N1[C@@H]2c1ccc(OCCO)cc1`: the composite z-score came out at 1.39.
Still for that read-out and setting: with `CCCNC(=O)[C@@]1(Sc2ccc(C)cc2)CC(=O)N(C(C)C)[C@@H]1c1ccc(CO)cc1I` the figure was 1.31; with `COC(=O)[C@@]1(Cc2ccc(F)cc2)[C@H]2c3cc(C(=O)N4CCCC4)n(C)c3C[C@H]2CN1C(=O)c1ccccc1`, 2.5; with `O=C1O[C@H](c2ccccc2)[C@H](c2ccccc2)N2[C@H]1[C@@H](C(=O)N1CCCCCCC1)[C@]1(C(=O)Nc3ccc(C#CC4(O)CCCCCC4)cc31)[C@H]2c1ccc(O)cc1`, 2.42.
Compound `O=C1O[C@H](c2ccccc2)[C@H](c2ccccc2)N2[C@H]1[C@@H](C(=O)O)[C@]1(C(=O)Nc3ccc(C#CC4(O)CCCCCC4)cc31)[C@H]2c1ccc(O)cc1` showed a composite z-score of 0.277.
Still for that read-out and setting: next, `COCCOC(=O)N1C(=O)[C@@]2(c3ccccc31)[C@H](c1ccccc1OCCO)N1[C@H](c3ccccc3)[C@H](c3ccccc3)OC(=O)[C@H]1[C@@H]2C(N)=O`: 1.93.
Still for that read-out and setting: next, `NC(=O)[C@@H]1[C@H]2C(=O)O[C@H](c3ccccc3)[C@H](c3ccccc3)N2[C@H](c2ccc(OCCO)cc2)[C@@]12C(=O)Nc1ccc(C#CCCO)cc12`: 1.09; `Cc1cccc([C@H]2C[C@H]3C(Br)=C[C@@H]2C(=O)[C@]32CO2)c1`: -0.206.
The same measure, in the same setting: next, `COc1ccc(C#Cc2ccc3c(c2)[C@]2(C(=O)N3)[C@H](C(=O)Nc3nc4ccccc4s3)[C@H]3C(=O)O[C@H](c4ccccc4)[C@H](c4ccccc4)N3[C@@H]2c2ccccc2OCCO)cc1`: 1.55; `C=CCNC(=O)[C@@H]1[C@H]2C(=O)O[C@H](c3ccccc3)[C@H](c3ccccc3)N2[C@H](c2ccc(OCCO)cc2)[C@@]12C(=O)N(C(=O)OCCOC)c1ccc(C#CCCO)cc12`: 0.88; `COCC(=C=CC[C@@H](O)c1cccc(OCCO)c1)CCO`: 0.32.
Compound `COCCOC(=O)N1C(=O)[C@@]2(c3cc(C#CC4(O)CCCCCC4)ccc31)[C@H](C(=O)N1CCN(c3ncccn3)CC1)[C@H]1C(=O)O[C@H](c3ccccc3)[C@H](c3ccccc3)N1[C@@H]2c1ccccc1OCCO` returned a composite z-score of 0.348.
The compound `[N-]=[N+]=Nc1ccccc1C[C@]1(C(=O)O)N=C(c2ccc(OCCCO)cc2)O[C@H]1c1ccccc1N=[N+]=[N-]` displayed a composite z-score of 2.1.
Still for that read-out and setting: next, `NC(=O)NCC#Cc1ccc2c(c1)[C@]1(C(=O)N2)[C@H](C(=O)N2CCN(c3ncccn3)CC2)[C@H]2C(=O)O[C@H](c3ccccc3)[C@H](c3ccccc3)N2[C@@H]1c1ccc(OCCO)cc1`: 0.756; `CN(C)C(=O)[C@@]1(Cc2ccccc2)COC(c2ccc(OCCCO)cc2)=N1`: 0.153.
Regarding `CCN(CC)c1ccc(N2CC=CC34O[C@@H]5C=CCCOC(=O)C5[C@H]3C(=O)N(CCO)[C@@H]4C2=O)cc1` (some centres not stated), the composite z-score is -0.547.
The compound `C[C@@H]1ON(c2ccc(I)cc2)[C@H](c2ccc(OC(=O)OC(C)(C)C)cc2)[C@H]1C(=O)N1C(=O)OC[C@H]1Cc1ccccc1` had a composite z-score of 0.501.
Still for that read-out and setting: with `COc1cc(CO)cc(I)c1O[C@H]1C=C(C(=O)NCCO)C[C@@H](NCC2CCCCC2)[C@@H]1O` the figure was -0.11.
